# Results as given in PubChem BioAssay AID1159580 (chemical genetic matrix, 2015).
# In all, about 5,500 compounds went through this assay and about 2,000 (36%) were called active. About 18% were inconclusive and are not listed. This is one part of the list. Unmarked numbers belong to inactive results. No stated cut-off is given here; in the data, active means normalized growth mostly below about 0.91 (no sharp cut-off); inconclusive means no clear call, values can overlap the other calls; inactive means mostly above about 0.92.
# Experiment: chemical genetic growth profiling, strain panel (AID 1159580);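 further: tested at 20 µM; growth read once vehicle control cultures reached saturation at 30 °C; 1 = growth at the plate median or of vehicle wells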
# Settings: growth OD
# [1] = S. cerevisiae deletion strains, locus YCL061C, strain MRC1, stronger effect = lower value
# [2] = S. cerevisiae deletion strains, locus YHR030C, strain SLT2, stronger effect = lower value
smiles,measurement,setting,value
COc1ccc(CCNc2ccc(C(F)(F)F)cc2N)cc1OC,normalized growth,"S. cerevisiae deletion strains, locus YAL013W, strain DEP1, stronger effect = lower value",1
same,normalized growth,"S. cerevisiae deletion strains, locus YBR229C, strain ROT2, stronger effect = lower value",0.998
same,normalized growth,[1],1
same,normalized growth,"S. cerevisiae deletion strains, locus YDL101C, strain DUN1, stronger effect = lower value",0.974
same,normalized growth,"S. cerevisiae deletion strains, locus YDL134C, strain PPH21, stronger effect = lower value",1.02
same,normalized growth,"S. cerevisiae deletion strains, locus YDR150W, strain NUM1, stronger effect = lower value",0.911
same,normalized growth,"S. cerevisiae deletion strains, locus YEL061C, strain CIN8, stronger effect = lower value",1.02
same,normalized growth,"S. cerevisiae deletion strains, locus YGR078C, strain PAC10, stronger effect = lower value",0.985
same,normalized growth,[2],0.903
same,normalized growth,"S. cerevisiae deletion strains, locus YHR087W, strain rtc3, stronger effect = lower value",1.04
same,normalized growth,"S. cerevisiae deletion strains, locus YJR043C, strain POL32, stronger effect = lower value",0.996
same,normalized growth,"S. cerevisiae deletion strains, locus YJR075W, strain HOC1, stronger effect = lower value",1.02
same,normalized growth,"S. cerevisiae deletion strains, locus YLR039C, strain RIC1, stronger effect = lower value",0.988
same,normalized growth,"S. cerevisiae deletion strains, locus YLR058C, strain SHM2 (second series), stronger effect = lower value",1.01
same,normalized growth,"S. cerevisiae deletion strains, locus YLR085C, strain ARP6, stronger effect = lower value",0.961
same,normalized growth,"S. cerevisiae deletion strains, locus YLR262C, strain YPT6, stronger effect = lower value",0.946
same,normalized growth,"S. cerevisiae deletion strains, locus YML094W, strain GIM5, stronger effect = lower value",0.972
same,normalized growth,"S. cerevisiae deletion strains, locus YMR219W, strain ESC1, stronger effect = lower value",0.994
same,normalized growth,"S. cerevisiae deletion strains, locus YMR263W, strain SAP30, stronger effect = lower value",0.918
same,normalized growth,"S. cerevisiae deletion strains, locus YNL153C, strain GIM3, stronger effect = lower value",0.988
same,normalized growth,"S. cerevisiae deletion strains, locus YNL298W, strain CLA4 (second series), stronger effect = lower value",0.966
same,normalized growth,"S. cerevisiae deletion strains, locus YNL322C, strain KRE1, stronger effect = lower value",1.01
same,normalized growth,"S. cerevisiae deletion strains, locus YNR030W, strain Alg12, stronger effect = lower value",0.974
same,normalized growth,"S. cerevisiae deletion strains, locus YOL006C, strain TOP1, stronger effect = lower value",1.01
same,normalized growth,"S. cerevisiae deletion strains, locus YPL055C, strain LGE1, stronger effect = lower value",0.893
same,normalized growth,"S. cerevisiae deletion strains, locus YPL241C, strain CIN2, stronger effect = lower value",0.93
same,normalized growth,"S. cerevisiae deletion strains, locus YPR135W, strain CTF4, stronger effect = lower value",0.842
same,normalized growth,"S. cerevisiae strains, strain wild type, stronger effect = lower value",1.01
O=C1[O][Bi][O]c2ccccc21,normalized growth,"S. cerevisiae deletion strains, locus YAL021C, strain ccr4, stronger effect = lower value",1.06
same,normalized growth,"S. cerevisiae deletion strains, locus YAL026C, strain drs2, stronger effect = lower value",1.05
same,normalized growth,"S. cerevisiae deletion strains, locus YAL030W, strain snc1, stronger effect = lower value",0.972
same,normalized growth,"S. cerevisiae deletion strains, locus YBL061C, strain skt5, stronger effect = lower value",1.04
same,normalized growth,"S. cerevisiae deletion strains, locus YBR009C, strain hhf1, stronger effect = lower value",0.981
same,normalized growth,"S. cerevisiae deletion strains, locus YBR023C, strain chs3, stronger effect = lower value",1.05
same,normalized growth,"S. cerevisiae deletion strains, locus YBR171W, strain sec66, stronger effect = lower value",1.07
same,normalized growth,"S. cerevisiae deletion strains, locus YBR231C, strain swc5, stronger effect = lower value",1.02
same,normalized growth,"S. cerevisiae deletion strains, locus YBR279W, strain paf1, stronger effect = lower value",0.932
same,normalized growth,"S. cerevisiae deletion strains, locus YCL011C, strain gbp2, stronger effect = lower value",0.966
same,normalized growth,"S. cerevisiae deletion strains, locus YCL016C, strain dcc1, stronger effect = lower value",1.04
same,normalized growth,[1],1.05
same,normalized growth,"S. cerevisiae deletion strains, locus YCL069W, strain vba3, stronger effect = lower value",1.06
same,normalized growth,"S. cerevisiae deletion strains, locus YCR088W, strain abp1, stronger effect = lower value",1.07
same,normalized growth,"S. cerevisiae deletion strains, locus YDL005C, strain med2, stronger effect = lower value",1.05
same,normalized growth,"S. cerevisiae deletion strains, locus YDL040C, strain nat1, stronger effect = lower value",1.03
same,normalized growth,"S. cerevisiae deletion strains, locus YDR001C, strain nth1, stronger effect = lower value",1.03
same,normalized growth,"S. cerevisiae deletion strains, locus YDR069C, strain doa4, stronger effect = lower value",0.944
same,normalized growth,"S. cerevisiae deletion strains, locus YDR137W, strain rgp1, stronger effect = lower value",1
same,normalized growth,"S. cerevisiae deletion strains, locus YDR159W, strain sac3, stronger effect = lower value",0.954
same,normalized growth,"S. cerevisiae deletion strains, locus YDR195W, strain ref2",1.3 [resistant] (active)
same,normalized growth,"S. cerevisiae deletion strains, locus YDR297W, strain sur2, stronger effect = lower value",0.94
same,normalized growth,"S. cerevisiae deletion strains, locus YDR334W, strain swr1, stronger effect = lower value",1.05
same,normalized growth,"S. cerevisiae deletion strains, locus YDR335W, strain msn5, stronger effect = lower value",1.04
same,normalized growth,"S. cerevisiae deletion strains, locus YDR392W, strain spt3, stronger effect = lower value",1.03
same,normalized growth,"S. cerevisiae deletion strains, locus YEL003W, strain gim4, stronger effect = lower value",1.03
same,normalized growth,"S. cerevisiae deletion strains, locus YEL037C, strain rad23, stronger effect = lower value",1.03
same,normalized growth,"S. cerevisiae deletion strains, locus YEL061C, strain CIN8 (second series), stronger effect = lower value",1.02
same,normalized growth,"S. cerevisiae deletion strains, locus YER015W, strain faa2, stronger effect = lower value",0.951
same,normalized growth,"S. cerevisiae deletion strains, locus YER016W, strain bim1, stronger effect = lower value",1.05
same,normalized growth,"S. cerevisiae deletion strains, locus YER111C, strain swi4, stronger effect = lower value",1.02
same,normalized growth,"S. cerevisiae deletion strains, locus YER155C, strain BEM2 (second series), stronger effect = lower value",0.997
same,normalized growth,"S. cerevisiae deletion strains, locus YFR010W, strain ubp6, stronger effect = lower value",1.11 [resistant] (active)
same,normalized growth,"S. cerevisiae deletion strains, locus YGL167C, strain pmr1, stronger effect = lower value",1.03
same,normalized growth,"S. cerevisiae deletion strains, locus YGL173C, strain kem1, stronger effect = lower value",0.416 (active)
same,normalized growth,"S. cerevisiae deletion strains, locus YGL227W, strain vid30, stronger effect = lower value",1.05
same,normalized growth,"S. cerevisiae deletion strains, locus YGL240W, strain doc1, stronger effect = lower value",1.13 [resistant] (active)
same,normalized growth,"S. cerevisiae deletion strains, locus YGL253W, strain hxk2, stronger effect = lower value",1.05
same,normalized growth,"S. cerevisiae deletion strains, locus YHR013C, strain ard1, stronger effect = lower value",1.02
same,normalized growth,"S. cerevisiae deletion strains, locus YHR027C, strain rpn1, stronger effect = lower value",0.904 (active)
same,normalized growth,[2],0.996
same,normalized growth,"S. cerevisiae deletion strains, locus YHR079C, strain IRE1, stronger effect = lower value",0.985
same,normalized growth,"S. cerevisiae deletion strains, locus YHR142W, strain chs7, stronger effect = lower value",1.08
same,normalized growth,"S. cerevisiae deletion strains, locus YJL092W, strain hpr5, stronger effect = lower value",1.06
same,normalized growth,"S. cerevisiae deletion strains, locus YJL095W, strain BCK1 (second series), stronger effect = lower value",0.914 (active)
same,normalized growth,"S. cerevisiae deletion strains, locus YJL095W, strain BCK1, stronger effect = lower value",1.02
same,normalized growth,"S. cerevisiae deletion strains, locus YJL115W, strain asf1, stronger effect = lower value",1.03
same,normalized growth,"S. cerevisiae deletion strains, locus YJL129C, strain trk1, stronger effect = lower value",1.05
same,normalized growth,"S. cerevisiae deletion strains, locus YJL154C, strain vps35, stronger effect = lower value",1.04
same,normalized growth,"S. cerevisiae deletion strains, locus YJL164C, strain tpk1, stronger effect = lower value",0.732 (active)
same,normalized growth,"S. cerevisiae deletion strains, locus YJL166W, strain qcr8, stronger effect = lower value",0.937
same,normalized growth,"S. cerevisiae deletion strains, locus YJR066W, strain TOR1, stronger effect = lower value",0.925
same,normalized growth,"S. cerevisiae deletion strains, locus YKL160W, strain elf1, stronger effect = lower value",0.996
same,normalized growth,"S. cerevisiae deletion strains, locus YKR026C, strain gcn3, stronger effect = lower value",1.05
same,normalized growth,"S. cerevisiae deletion strains, locus YKR091W, strain srl3, stronger effect = lower value",1.04
same,normalized growth,"S. cerevisiae deletion strains, locus YLL001W, strain dnm1, stronger effect = lower value",1.04
same,normalized growth,"S. cerevisiae deletion strains, locus YLL026W, stronger effect = lower value",1.01
same,normalized growth,"S. cerevisiae deletion strains, locus YLL041C, strain sdh2, stronger effect = lower value",1.04
same,normalized growth,"S. cerevisiae deletion strains, locus YLR027C, strain aat2, stronger effect = lower value",1.04
same,normalized growth,"S. cerevisiae deletion strains, locus YLR113W, strain HOG1, stronger effect = lower value",1.06
same,normalized growth,"S. cerevisiae deletion strains, locus YLR221C, strain rsa3, stronger effect = lower value",1.02
same,normalized growth,"S. cerevisiae deletion strains, locus YLR258W, strain gsy2, stronger effect = lower value",1.02
same,normalized growth,"S. cerevisiae deletion strains, locus YLR262C, strain YPT6 (second series), stronger effect = lower value",1.06
same,normalized growth,"S. cerevisiae deletion strains, locus YLR320W, strain mms22, stronger effect = lower value",1.03
same,normalized growth,"S. cerevisiae deletion strains, locus YLR342W, strain FKS1, stronger effect = lower value",1.01
same,normalized growth,"S. cerevisiae deletion strains, locus YLR357W, strain rsc2, stronger effect = lower value",1
same,normalized growth,"S. cerevisiae deletion strains, locus YLR370C, strain arc18, stronger effect = lower value",1.06
same,normalized growth,"S. cerevisiae deletion strains, locus YLR384C, strain iki3, stronger effect = lower value",1.01
same,normalized growth,"S. cerevisiae deletion strains, locus YML120C, strain ndi1, stronger effect = lower value",1.03
same,normalized growth,"S. cerevisiae deletion strains, locus YMR058W, strain fet3, stronger effect = lower value",0.851 (active)
same,normalized growth,"S. cerevisiae deletion strains, locus YMR125W, strain sto1, stronger effect = lower value",1.04
same,normalized growth,"S. cerevisiae deletion strains, locus YMR129W, stronger effect = lower value",0.96
same,normalized growth,"S. cerevisiae deletion strains, locus YMR205C, strain PFK2, stronger effect = lower value",0.985
same,normalized growth,"S. cerevisiae deletion strains, locus YMR231W, strain pep5, stronger effect = lower value",1.02
same,normalized growth,"S. cerevisiae deletion strains, locus YNL071W, strain lat1, stronger effect = lower value",1.03
same,normalized growth,"S. cerevisiae deletion strains, locus YNL183C, strain NPR1, stronger effect = lower value",0.936
same,normalized growth,"S. cerevisiae deletion strains, locus YNL209W, strain ssb2, stronger effect = lower value",0.923 (active)
same,normalized growth,"S. cerevisiae deletion strains, locus YNL248C, strain rpa49, stronger effect = lower value",1.07
same,normalized growth,"S. cerevisiae deletion strains, locus YNL322C, strain KRE1 (second series), stronger effect = lower value",1.05
same,normalized growth,"S. cerevisiae deletion strains, locus YNR049C, strain mso1, stronger effect = lower value",1.05
same,normalized growth,"S. cerevisiae deletion strains, locus YOR001W, strain rrp6, stronger effect = lower value",1.06
same,normalized growth,"S. cerevisiae deletion strains, locus YOR070C, strain gyp1, stronger effect = lower value",1.03
same,normalized growth,"S. cerevisiae deletion strains, locus YOR080W, strain dia2, stronger effect = lower value",1.05
same,normalized growth,"S. cerevisiae deletion strains, locus YOR083W, strain WHI5, stronger effect = lower value",1.03
same,normalized growth,"S. cerevisiae deletion strains, locus YOR106W, strain vam3, stronger effect = lower value",0.861 (active)
same,normalized growth,"S. cerevisiae deletion strains, locus YOR231W, strain MKK1, stronger effect = lower value",1.02
same,normalized growth,"S. cerevisiae deletion strains, locus YOR265W, strain rbl2, stronger effect = lower value",1.04
same,normalized growth,"S. cerevisiae deletion strains, locus YOR270C, strain vph1, stronger effect = lower value",1.35 [resistant] (active)
same,normalized growth,"S. cerevisiae deletion strains, locus YOR290C, strain snf2, stronger effect = lower value",1.01
same,normalized growth,"S. cerevisiae deletion strains, locus YPL051W, strain arl3, stronger effect = lower value",0.945
same,normalized growth,"S. cerevisiae deletion strains, locus YPL078C, strain atp4, stronger effect = lower value",1.04
same,normalized growth,"S. cerevisiae deletion strains, locus YPL106C, strain sse1, stronger effect = lower value",1
same,normalized growth,"S. cerevisiae deletion strains, locus YPL240C, strain hsp82, stronger effect = lower value",1.02
same,normalized growth,"S. cerevisiae deletion strains, locus YPL256C, strain CLN2, stronger effect = lower value",1
